± gives the standard deviation of the averaged measurements.
System: AEK1 (Tb927.3.2440)
Assay: percent reduction in TR-FRET probe signal relative to DMSO control; higher = stronger displacement of ATP-site probe (binding)
Conditions: 1 µM; incubation time 1 h

Compound | percent reduction in TR-FRET probe signal [%]
Nc1cccc(-c2cc3c(Oc4cccc(O)c4)ncnc3[nH]2)c1 | 18.7 ± 22
CS(=O)(=O)O.N#CC1(c2ccc(NC(=O)c3cccnc3NCc3ccncc3)cc2)CCCC1 [Apatinib] | -2.66 ± 9.6
CNC(=O)Nc1ccc(-c2nc(N3CC4CCC(C3)O4)c3cnn(C4CCC5(CC4)OCCO5)c3n2)cc1 | -1.55 ± 9.3
CC(O)C(=O)O.CC(O)C(=O)O.CN1CCN(c2ccc3nc(-c4c(N)c5c(F)cccc5[nH]c4=O)[nH]c3c2)CC1 [Dovitinib (TKI-258) Dilactic Acid] | 10.5 ± 12
C=CC(=O)Nc1cccc(Nc2nc(Nc3ccc(NC4CN(CCF)C4)cc3OC)ncc2C(F)(F)F)c1 | -12.2 ± 9.2
CN1CCN(c2ccc(C(=O)Nc3n[nH]c4ccc(Cc5cc(F)cc(F)c5)cc34)c(NC3CCOCC3)c2)CC1 [Entrectinib (RXDX-101)] | -3.42 ± 2.4
COc1cc(N2CCC(N)CC2)ccc1Nc1ncc(Cl)c(-c2c[nH]c3ccccc23)n1 | 7.47 ± 4.6
CC(C)(C)c1ccc(S(=O)(=O)/C=C/C#N)cc1 | -17 ± 7.6
O=C(NCCCNc1nc(Nc2cccc(NC(=O)N3CCCC3)c2)ncc1I)c1cccs1 | -0.457 ± 1.2
CO[C@H]1C[C@@H]2CC[C@@H](C)[C@@](O)(O2)C(=O)C(=O)N2CCCC[C@H]2C(=O)O[C@H]([C@H](C)C[C@@H]2CC[C@@H](OC(=O)C(C)(CO)CO)[C@H](OC)C2)CC(=O)[C@H](C)/C=C(\C)[C@@H](O)[C@@H](OC)C(=O)[C@H](C)C[C@H](C)/C=C/C=C/C=C/1C | 2.13 ± 12
Cc1c(F)cc(C(=O)NC2CC2)cc1-c1ccc(C(=O)NCC(C)(C)C)cn1 | -10 ± 9.6
O=C(NCc1cccc(O)c1)Nc1nc(-c2ccncc2)cs1 | -10 ± 8.6
O=c1c(O)c(-c2ccc(O)c(O)c2)oc2cc(O)cc(O)c12 [Quercetin] | 8.35 ± 5.3
CCS(=O)(=O)c1cccc(-c2cc(C(=O)NC3CCN(C)CC3)c(C)c3[nH]c4ncc(C)cc4c23)c1 | 79.9 ± 8.1
Cl.O=C1NCCc2[nH]c(-c3ccncc3)cc21 | 11.4 ± 8.5
CN1CCN(C2CCN(C(=O)Nc3cc(Oc4ccc(NC(=O)C5(C(=O)Nc6ccc(F)cc6)CC5)c(F)c4)ccn3)CC2)CC1 [Golvatinib (E7050)] | 0.527 ± 8

Compound | percent reduction in TR-FRET probe signal [%]
C[C@]1(O)C[C@@H](c2nc(-c3ccc4ccc(-c5ccccc5)nc4c3)c3c(N)nccn32)C1 [OSI-906 (Linsitinib)] | -6.09 ± 6
C[C@H](Nc1ncnc2nc[nH]c12)c1cc2cccc(Cl)c2c(=O)n1-c1ccccc1 | -9.85 ± 5.9
CCCCCCCCc1ccc(CCC(N)(CO)CO)cc1.Cl [Fingolimod (FTY720) HCl] | -8.59 ± 6.3
CN(C[C@@H]1COCCO1)S(=O)(=O)Nc1ccc2ccc3ncc(-c4cnn(C)c4)cc3c(=O)c2c1 | 7.88 ± 10
FC(F)c1nc2ccccc2n1-c1nc(N2CCOCC2)nc(N2CCOCC2)n1 | -1.21 ± 9.1
NC(=O)Nc1cc(-c2cccc(F)c2)sc1C(=O)N[C@H]1CCCNC1 | 48.5 ± 24
O=C(O)c1ccc(Nc2ncc3c(n2)-c2ccc(Cl)cc2C(c2c(F)cccc2F)=NC3)cc1 | -4.14 ± 5.4
C=CC(=O)Nc1cccc(Nc2nc(Nc3ccc(OCCOC)cc3)ncc2F)c1 | -0.667 ± 7.7
CC(C)(O)CC(=O)NCCn1ccc2ncnc(Nc3ccc(Oc4cccc(C(F)(F)F)c4)c(Cl)c3)c21 | -2.36 ± 7.6
C=CC(=O)Nc1cccc(Oc2nc(Nc3ccc(N4CCN(C)CC4)cc3OC)ncc2Cl)c1 | 3 ± 23
COc1cc(Nc2c(C#N)cnc3cc(OCCCN4CCN(C)CC4)c(OC)cc23)c(Cl)cc1Cl [Bosutinib (SKI-606)] | 0.893 ± 13
COc1cc(N2CCC(N3CCN(C)CC3)CC2)ccc1Nc1ncnc(Nc2ccccc2S(=O)(=O)C(C)C)n1 | -6.14 ± 6.2
Cc1ncc(-c2ccnc(Nc3ccc(S(C)(=O)=O)cc3)n2)n1C(C)C | -3.5 ± 1.6
Cc1cc(C(=O)NOCCO)c(Nc2ccc(I)cc2F)n(C)c1=O | 4.03 ± 2.7
CNC(=O)c1cc(COc2nnc(Nc3ccc(Cl)cc3)c3ccoc23)ccn1 [Telatinib] | -1.95 ± 4.8
CC(C)(C#N)c1ccc(N2C(=O)OCc3cnc4ccc(-c5cnc6ccccc6c5)cc4c32)cc1 | -6.23 ± 1.2

Source: the supplement of paper PMC10720658
